According to PubChem BioAssay (Tox21):
Records with an inconclusive call do not appear. Entries that show only a call come without a potency. The source made the active and inactive calls. Calls come from the whole dose curve; as a rule, active = well fitted curve in the direction sought with a large enough effect in the repeat runs; inconclusive = weak or mixed curves; inactive = no such curve, though single readings can be large; an effect the other way counts as inactive or inconclusive.

Tests used:
[1] = molecular target: Cytochrome P450 2C19 (Homo sapiens) (UniProt P33261); experiment: Cytochrome P450 Family 2 Subfamily C Member 19 (CYP2C19) small molecule antagonists: luciferase reporter qHTS assay (AID 1671197); note: nearly all actives have a fitted effect of over 65% in size
Outline: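 P450-Glo CYP2C19 system: enzyme-substrate mix with compound 10 min at room temperature, then NADPH regeneration solution, 1 h at 37C. Proluciferin-to-luciferin conversion detected by luminescence after 20 min with detection reagent; ketoconazole as positive control.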

[2] = molecular target: Cytochrome P450 2C9 (Homo sapiens) (UniProt P11712); experiment: Cytochrome P450 Family 2 Subfamily C Member 9 (CYP2C9) small molecule antagonists: luciferase reporter qHTS assay (AID 1671198); note: nearly all actives have a fitted effect of over 50% in size
Outline: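 P450-Glo proluciferin substrate with CYP2C9 enzyme; 10 min RT preincubation, then NADPH regeneration 1 h at 37C; luciferin detection reagent 20 min RT, luminescence in relative luminescence units.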

[3] = molecular target: Cytochrome P450 1A2 (Homo sapiens) (UniProt P05177); experiment: Cytochrome P450 Family 1 Subfamily A Member 2 (CYP1A2) small molecule antagonists: luciferase reporter qHTS assay (AID 1671199); note: nearly all actives have a fitted effect of over 50% in size
Outline: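 CYP1A2 turnover of a luminogenic substrate was quantified after 1 h with NADPH regeneration at room temperature. Furafylline served as positive control.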

[4] = molecular target: Voltage-gated inwardly rectifying potassium channel KCNH2 (Homo sapiens) (UniProt Q12809); experiment: Human Ether-a-go-go-Related Gene (hERG) channel small molecule antagonists: fluorescence cell-based qHTS assay (AID 1671200); note: nearly all actives have a fitted effect of over 50% in size
Outline: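 Read-out: thallium influx as a surrogate for potassium, tracked as fluorescence (480 nm ex/540 nm em) every second for 2 min after Stimulus Buffer addition in dye-loaded hERG-U2OS cells.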

[5] = molecular target: Cytochrome P450 3A4 (Homo sapiens) (UniProt P08684); experiment: Cytochrome P450 Family 3 Subfamily A Member 4 (CYP3A4) small molecule antagonists: luciferase reporter qHTS assay (AID 1671201); note: nearly all actives have a fitted effect of over 50% in size
Outline: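 Luminescent readout (RLU) proportional to CYP3A4 activity, from luciferin generated off a proluciferin substrate. Enzyme–substrate mix plus compound 10 min at room temp, NADPH regeneration 1 h, detection reagent 20 min.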
Potency is the fitted concentration of half-maximal effect.

Cytochrome P450 1A2 (Homo sapiens), sequence (P05177 whole entry, looked up): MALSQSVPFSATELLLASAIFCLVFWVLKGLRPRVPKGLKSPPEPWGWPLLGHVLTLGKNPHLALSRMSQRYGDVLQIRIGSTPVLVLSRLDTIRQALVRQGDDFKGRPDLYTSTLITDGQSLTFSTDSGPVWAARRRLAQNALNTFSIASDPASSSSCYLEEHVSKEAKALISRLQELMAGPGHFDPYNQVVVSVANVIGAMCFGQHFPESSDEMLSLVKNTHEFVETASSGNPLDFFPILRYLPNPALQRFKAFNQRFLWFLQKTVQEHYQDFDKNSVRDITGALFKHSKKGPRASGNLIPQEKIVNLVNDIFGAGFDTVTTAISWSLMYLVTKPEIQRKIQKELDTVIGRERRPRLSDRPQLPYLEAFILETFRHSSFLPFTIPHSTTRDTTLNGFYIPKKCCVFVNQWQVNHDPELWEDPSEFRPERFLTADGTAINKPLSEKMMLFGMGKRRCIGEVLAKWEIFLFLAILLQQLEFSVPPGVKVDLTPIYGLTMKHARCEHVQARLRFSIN
Cytochrome P450 2C9 (Homo sapiens), sequence (P11712 whole entry, looked up): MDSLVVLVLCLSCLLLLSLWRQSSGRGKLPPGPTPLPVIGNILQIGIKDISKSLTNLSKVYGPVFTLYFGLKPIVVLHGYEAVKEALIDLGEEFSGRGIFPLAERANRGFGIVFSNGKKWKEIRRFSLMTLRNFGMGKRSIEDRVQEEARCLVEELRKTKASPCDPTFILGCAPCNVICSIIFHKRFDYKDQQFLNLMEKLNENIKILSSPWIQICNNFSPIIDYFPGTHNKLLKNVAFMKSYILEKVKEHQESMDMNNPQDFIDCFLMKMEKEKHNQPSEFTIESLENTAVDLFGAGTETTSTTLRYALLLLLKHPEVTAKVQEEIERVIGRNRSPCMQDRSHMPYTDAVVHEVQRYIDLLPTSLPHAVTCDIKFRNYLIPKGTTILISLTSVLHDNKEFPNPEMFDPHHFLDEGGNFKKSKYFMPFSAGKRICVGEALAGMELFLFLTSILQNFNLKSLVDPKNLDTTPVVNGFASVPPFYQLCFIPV
Cytochrome P450 2C19 (Homo sapiens), sequence (P33261 whole entry, looked up): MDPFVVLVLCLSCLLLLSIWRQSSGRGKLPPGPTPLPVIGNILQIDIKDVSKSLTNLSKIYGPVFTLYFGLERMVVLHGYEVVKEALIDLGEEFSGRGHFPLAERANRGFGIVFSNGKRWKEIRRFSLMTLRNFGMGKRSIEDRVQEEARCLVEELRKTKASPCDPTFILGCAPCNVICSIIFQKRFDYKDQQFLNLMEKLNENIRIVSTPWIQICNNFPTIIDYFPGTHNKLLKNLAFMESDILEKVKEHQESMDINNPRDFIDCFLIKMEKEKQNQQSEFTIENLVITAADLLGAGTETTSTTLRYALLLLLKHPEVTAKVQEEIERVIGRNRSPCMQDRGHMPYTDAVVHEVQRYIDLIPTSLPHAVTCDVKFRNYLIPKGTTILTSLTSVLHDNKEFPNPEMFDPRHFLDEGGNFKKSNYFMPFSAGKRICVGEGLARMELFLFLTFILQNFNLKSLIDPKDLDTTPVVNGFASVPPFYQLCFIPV
Voltage-gated inwardly rectifying potassium channel KCNH2 (Homo sapiens), sequence (Q12809 whole entry, looked up): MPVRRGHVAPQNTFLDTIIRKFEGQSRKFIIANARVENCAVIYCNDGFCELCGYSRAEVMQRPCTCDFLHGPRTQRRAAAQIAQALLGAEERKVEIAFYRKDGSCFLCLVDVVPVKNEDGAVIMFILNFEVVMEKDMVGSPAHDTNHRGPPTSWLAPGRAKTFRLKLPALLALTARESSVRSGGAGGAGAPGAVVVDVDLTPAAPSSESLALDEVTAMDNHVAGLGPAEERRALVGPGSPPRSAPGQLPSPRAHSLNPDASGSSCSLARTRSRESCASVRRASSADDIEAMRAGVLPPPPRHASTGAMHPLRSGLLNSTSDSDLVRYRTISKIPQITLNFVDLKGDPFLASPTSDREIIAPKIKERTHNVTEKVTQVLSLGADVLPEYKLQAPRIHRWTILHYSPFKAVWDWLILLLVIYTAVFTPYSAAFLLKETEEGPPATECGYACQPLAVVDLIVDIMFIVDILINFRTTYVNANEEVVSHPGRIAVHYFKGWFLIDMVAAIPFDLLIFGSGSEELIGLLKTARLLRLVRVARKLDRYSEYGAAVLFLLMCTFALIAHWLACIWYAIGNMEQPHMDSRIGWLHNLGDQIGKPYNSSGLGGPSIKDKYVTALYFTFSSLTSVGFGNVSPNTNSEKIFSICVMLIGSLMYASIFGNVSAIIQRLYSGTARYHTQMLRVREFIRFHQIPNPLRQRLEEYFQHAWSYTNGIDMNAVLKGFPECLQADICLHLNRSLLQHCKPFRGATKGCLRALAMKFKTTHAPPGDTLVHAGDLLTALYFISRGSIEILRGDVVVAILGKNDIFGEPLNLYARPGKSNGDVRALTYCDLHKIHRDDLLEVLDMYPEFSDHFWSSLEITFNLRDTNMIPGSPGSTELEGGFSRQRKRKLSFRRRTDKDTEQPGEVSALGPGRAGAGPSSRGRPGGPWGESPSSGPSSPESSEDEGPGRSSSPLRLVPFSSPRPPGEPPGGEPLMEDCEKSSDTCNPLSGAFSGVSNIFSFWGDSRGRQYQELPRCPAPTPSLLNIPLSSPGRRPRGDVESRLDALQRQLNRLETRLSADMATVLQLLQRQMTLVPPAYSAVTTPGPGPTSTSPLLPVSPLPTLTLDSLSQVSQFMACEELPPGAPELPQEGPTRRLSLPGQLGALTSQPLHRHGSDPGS
Cytochrome P450 3A4 (Homo sapiens), sequence (P08684 whole entry, looked up): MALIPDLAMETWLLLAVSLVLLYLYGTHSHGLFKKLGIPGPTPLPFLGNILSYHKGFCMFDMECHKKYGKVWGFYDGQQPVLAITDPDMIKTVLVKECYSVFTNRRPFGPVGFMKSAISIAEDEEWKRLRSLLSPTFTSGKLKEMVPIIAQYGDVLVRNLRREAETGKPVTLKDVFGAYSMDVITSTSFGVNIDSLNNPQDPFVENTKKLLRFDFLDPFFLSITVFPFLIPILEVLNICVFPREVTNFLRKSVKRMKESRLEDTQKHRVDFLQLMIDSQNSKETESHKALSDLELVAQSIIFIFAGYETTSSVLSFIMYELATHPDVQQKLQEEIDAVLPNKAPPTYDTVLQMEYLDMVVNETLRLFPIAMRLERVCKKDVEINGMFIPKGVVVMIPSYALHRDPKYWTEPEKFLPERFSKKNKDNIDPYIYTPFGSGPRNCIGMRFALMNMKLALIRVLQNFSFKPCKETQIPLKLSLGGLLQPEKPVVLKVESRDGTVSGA

SMILES | Potency [1] | Potency [2] | Potency [3] | Potency [4] | Potency [5]
Cc1occc1S | 56.4 µM (active) | 35.6 µM (active) | inactive | inactive | 28.3 µM (active)
CCCCCC/C=C/C=O | 71 µM (active) | 63.3 µM (active) | inactive | inactive | inactive
CCCCc1cc2ccccc2c(OCCN(C)C)n1 | inactive | inactive | 0.436 µM (active) | 3.38 µM (active) | inactive
Cc1ccc(C)o1 | inactive | inactive | inactive | inactive | inactive
CC(C)c1ccccc1C(C)C | 39.9 µM (active) | 39.9 µM (active) | 35.6 µM (active) | inactive | 22.5 µM (active)
CCCCCCOC(=O)CCC | inactive | inactive | inactive | inactive | inactive
C[C@@H](C1=C(CCN(C)C)Cc2ccccc21)c1ccccn1 | inactive | inactive | inactive | 19 µM (active) | inactive
O=C(CC(=O)c1ccccc1)c1ccccc1 | 24.1 µM (active) | 38.2 µM (active) | 3.82 µM (active) | inactive | inactive
c1ccc(CNCc2ccccc2)cc1 | 6.33 µM (active) | 44.8 µM (active) | 25.2 µM (active) | inactive | inactive
O=C(Cl)c1ccc([N+](=O)[O-])cc1 | inactive | inactive | 55.4 µM (active) | inactive | inactive
CC(C(=O)O)c1ccc(C(=O)c2ccccc2)s1 (centres undefined) | 4.9 µM (active) | 17.4 µM (active) | 9.11 µM (active) | inactive | inactive
CC[C@H](C)[C@@H](C(=O)O)n1sc2ccccc2c1=O | inactive | inactive | 25.2 µM (active) | inactive | inactive
COCCOCCOCCOCCOC | inactive | inactive | 35.6 µM (active) | inactive | inactive
O=C(O)[C@@H]1[C@H]2C[C@H]3c4[nH]c5ccccc5c4CCN3C[C@@H]2CC[C@@H]1O | 8.71 µM (active) | inactive | inactive | inactive | inactive
CC(=O)N(O)CCCCCNC(=O)CCC(=O)N(O)CCCCCNC(=O)CCC(=O)N(O)CCCCCN | inactive | inactive | 24.5 µM (active) | inactive | inactive
CCN(CC)C(C)=O | inactive | inactive | – | inactive | inactive
Cc1ccc(O)c([C@H](CCN(C(C)C)C(C)C)c2ccccc2)c1 | 24.5 µM (active) | – | inactive | – | –

SMILES | Potency [1] | Potency [2] | Potency [3] | Potency [4] | Potency [5]
CC(=O)NCCCS(=O)(=O)O | inactive | inactive | – | inactive | inactive
CCOc1ccc2[nH]cc(C(=O)NCc3ccccc3)c(=O)c2n1 | 79.6 µM (active) | – | 31.7 µM (active) | inactive | –
CC(C)CC=O | 35.6 µM (active) | – | inactive | inactive | –
CCOC(=O)C1=NN(c2ccccc2)C(=O)C1 | inactive | 71 µM (active) | – | inactive | inactive
CC(C)c1cccc(C(C)C)c1NC(=O)NS(=O)(=O)c1cc(C(C)(C)O)co1 | 11.2 µM (active) | 35.6 µM (active) | – | inactive | inactive
CCOC(=O)[C@H](CCc1ccccc1)N[C@H]1CCc2ccccc2N(CC(=O)O)C1=O | 6.92 µM (active) | – | 12.9 µM (active) | – | –
CC(C(=O)O)c1ccc(-c2ccccc2)c(F)c1 (centres undefined) | inactive | 25.2 µM (active) | – | inactive | inactive
COc1ccc([C@@H]2Sc3ccccc3N(CCN(C)C)C(=O)[C@@H]2OC(C)=O)cc1 | inactive | – | inactive | – | –
COCCCCCCCCOCCC[Si](C)(O[Si](C)(C)C)O[Si](C)(C)C | 56.4 µM (active) | 35.6 µM (active) | – | – | 3.56 µM (active)
CN1CCN(C2=Nc3ccccc3Sc3ccc(Cl)cc32)CC1 | 21.9 µM (active) | – | inactive | – | –
CC(=O)O[C@@H]1C(=O)O[C@@H]2[C@H]1OC(=O)[C@@H]2OC(C)=O | inactive | inactive | – | inactive | inactive
CCN(CC)CCc1nc(-c2ccccc2)no1 | inactive | inactive | – | inactive | inactive
C[Si](C)O[Si](C)(C)O[Si](C)(C)O[Si](C)C | inactive | – | inactive | inactive | –
NCCCN(CCO)CCO | inactive | inactive | – | inactive | inactive
CCCCCCCCCCCCCCC1CO1 (centres undefined) | inactive | inactive | – | inactive | inactive
N#Cc1c(F)cccc1F | inactive | inactive | – | inactive | inactive
O=C(O)c1cccc(N(Cc2cccnc2)c2ccc(OC(F)F)c(OC(F)F)c2)c1 | 35.6 µM (active) | 25.2 µM (active) | – | inactive | inactive
